KB-3-1 cytotox – kills parental KB-3-1 adenocarcinoma cells. KB-3-1 viability, CellTiter-Glo ATP luminescence, 72 h. Potency, µM (highest dose often 46.1 µM), actives largely listed as cytotoxic. hit rate 1.4% among 400,000. AID 1347075; note: potency is the fitted concentration of half-maximal effect; nearly all actives have a fitted effect of over 60% in size
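KB-3-1 cells, DMEM (no phenol red) + 10% FBS; compound by pin transfer, 72 h, 37 °C. Readout: CellTiter-Glo luminescence after 10 min. Data normalized, curve-fitted.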
HT1080-NT tox – kills 2HG-producing HT-1080-NT fibrosarcoma cells; hit rate 1.6% among 360,000; Potency, µM (top dose mostly 46.1 µM), for inactives: at the highest dose activity, negative = less viability, hits mostly cytotoxic; HT-1080-NT fibrosarcoma viability, CellTiter-Glo ATP luminescence, 48 h;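 note: NT is the 2HG producing partner of a matched IDH1 knockdown line; potency is the fitted concentration of half-maximal effect; 0% = DMSO-treated cells and -100% = media-only wells without cells; nearly all actives have a fitted effect of over 55% in size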
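Toxicity toward the 2HG-producing NT line was scored as %Activity, normalised to DMSO and no-cell wells, from CellTiter-Glo luminescence after 48 hours' treatment.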
IL-1B inflam inh – inhibitors of inflammasome signaling (IL-1 beta secretion); THP-1 LPS/ATP IL-1B secretion, AlphaLISA, 16 h; stronger effect = lower value; hit rate 4.7% among 360,000; activity change, % at 57.5 µM; in the data active = activity change below about -50%; inconclusive = mostly about -30% to -49%
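Secreted IL-1B measured by AlphaLISA bead assay after 16 h compound exposure of THP-1 cells; compounds (final up to 57.5 uM) added 1 h before LPS (250 ng/mL) and ATP (1.25 mM) stimulation; lower signal means less secretion.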
HT1080 IDH1KD tx – HT-1080 IDH1 knockdown cell toxicity (counter line); HT-1080 IDH1 knockdown viability, ATP luminescence, 48 h; Potency, µM (top dose mostly 46.1 µM), without a hit: at the top dose activity, negative = toxicity, usual class: cytotoxic; hit rate 2% among 360,000; AID 686971;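 note: potency is the fitted concentration of half-maximal effect; 0% = DMSO wells and -100% = cell-free medium wells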
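Viability of IDH1-knockdown HT-1080 fibrosarcoma cells was assessed by CellTiter-Glo after 48 h at 37 °C with titrated compound; concentration-effect curves were classified by fit quality and response size.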
KB-V1 MDR tox – KB-V1 MDR subline cytotoxicity; Potency, µM (top dose mostly 46.1 µM), hits mostly cytotoxic; hit rate 3.4% among 400,000; AID 1347076; KB-V1 MDR cells viability, CellTiter-Glo, 72 h; note: potency is the fitted concentration of half-maximal effect; nearly all actives have a fitted effect of over 60% in size
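Luminescent ATP read-out (CellTiter-Glo, 10 min) measures survival of drug-selected KB-V1 MDR cells after 72 h, 37 degrees C compound exposure. Medium: phenol-red-free DMEM, 10% FBS. Values from fitted concentration-response curves.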
An asterisk follows results filed as active; i = inactive; ? = inconclusive; / = no result shown; [ ] = remark or other dose. The list is not random: actives were taken first. Their share in the collection is about 8.8%. Unless noted, calls come from the whole dose curve; as a rule, active = well fitted curve in the direction sought with a large enough effect; inconclusive = small, poorly fitted or top-dose-only effect, or another doubt; inactive = no such curve, though single readings can be large; an effect the other way counts as inactive or inconclusive. Unless noted, % is set by controls: 0 for no effect and ±100 for the full control effect.

SMILES	KB-3-1 cytotox	HT1080-NT tox	IL-1B inflam inh	HT1080 IDH1KD tx	KB-V1 MDR tox
Cc1cc(N/N=C/c2cccc(Cl)c2)nc(NCc2ccccc2)n1	?	?	-77.2*	?	?
Cc1ccc(-c2nnc(Nc3ccc(S(N)(=O)=O)cc3)c3ccccc23)cc1S(=O)(=O)N1CCOCC1	i	/	/	/	?
CC(=O)c1ccc(NC(=O)C(C)N2CCN(C/C=C/c3ccccc3)CC2)cc1 (configuration not stated)	i	-12.2%	-1.8	-1.2%	?
CCc1cc(C(=O)N2CCCC(CCC(=O)NCc3cccc(OC)c3)C2)no1 (configuration not stated)	i	-14.1%	1.3	8.2%	i
CN1CCN(c2ccc(S(=O)(=O)N3CCCCC3)cc2NC(=O)c2ccc3ccccc3c2)CC1	?	-15.8%	-92.0*	?	10.3µM*
CN(CC(=O)Nc1ccccc1Cl)C(=O)CSc1nc2ccccc2s1	i	5.9%	-2.5	8.1%	16.4µM*
COc1ccc(CCC(=O)OCC(=O)Nc2sccc2C(N)=O)cc1OC	i	-9.5%[9.24 µM]	16.5	-11.6%	i
COCC1CCCN(Cc2cn(-c3ccccc3)nc2-c2ccc3c(c2)OCO3)C1 (configuration not stated)	i	0.3%	-7.0	1.5%	i
O=C(Nc1ccc(N2CCN(C(=O)c3cccs3)CC2)cc1)c1ccc(F)cc1	i	0.4%	/	2.8%	0.184µM*
CCCN(C)C[C@H]1OCc2cnnn2CCCC(=O)N([C@H](C)CO)C[C@@H]1C	i	16.0%	6.3	15.9%	i
CCOC(=O)NC(=O)/C(C#N)=C(/C)N(C)C	i	6.1%	0.6	20.1%	?
CCNC(=S)N1CCc2cc(OC)c(OC)cc2C1COc1ccc(F)cc1 (configuration not stated)	i	-13.9%	-61.1*	-14.8%	i
C=CCN1C(c2cccc(C(F)(F)F)c2)=CS/C1=C(/C#N)c1nnc(N2CCOCC2)n1-c1ccccc1	?	2.9%	-1.8	-4.3%	4.11µM*
Cc1cccc(NC(=S)NN(Cc2ccccc2)c2ccccc2)c1C	?	-4.3%	-1.3	-6.3%	?
CN(C)C(=O)c1cccc(COc2ccc(N3C(N)=NC(N)=NC3(C)C)cc2Cl)c1	i	0.0082µM*	7.5	?	i
Oc1ccc(Cl)c(CN2CCN(c3ncc(Cc4ccccc4)cn3)CC2)c1	?	?	1.8	?	16.4µM*
CCCCCCCCN1C(=O)[C@H](CC(=O)NCCCOCCCC)C[C@@]2(C(=O)OC)CCCCC=C12	?	?	-77.6*	?	13µM*
CCOC(=O)c1c(-c2ccccc2)oc2ccc(O)c(CN3CCCC3)c12	?	?	-60.0*	?	?
Cc1cc(C(=O)CN2C(=O)C(=O)N(Cc3ccccc3)C2=O)c(C)n1Cc1ccc(F)cc1	?	-11.3%	0.0	?	i
CCOc1ccc(-c2nc(CSCC(=O)N3CCN(c4cccc(C(F)(F)F)c4)CC3)c(C)o2)cc1	?	/	/	/	18.4µM*
Cc1ccc(C(=O)CN2C(=O)NC3(CCc4ccccc43)C2=O)s1 (configuration not stated)	i	9.0%	10.9	12.1%	i
COc1ccc(NC(=O)CSc2nnnn2C2CC2)cc1S(=O)(=O)N1CCOCC1	i	-0.9%	-0.8	2.7%	i
O=C1NC(CCc2ccccc2)C(=O)N1Cc1ccccc1Cl (configuration not stated)	i	2.2%	4.9	0.1%	16.4µM*
O=C(c1ccco1)N1CCN(C(=O)c2ccc(-c3cccc(C(F)(F)F)c3)o2)CC1	i	-28.7%	-70.3*	-21.7%	i
COc1ccc(S(=O)(=O)N(CC(=O)Nc2ccccc2C(=O)N2CCOCC2)c2ccc(F)cc2)cc1	i	-7.3%	11.1	-7.0%	16.4µM*
O=C1Nc2ccccc2N(C(=O)c2ccc(-c3ccccc3)cc2)C1c1nc2ccccc2[nH]1 (configuration not stated)	?	?	20.7	16.4µM*	?
Cc1oc(-c2ccccc2F)nc1CSCC(=O)NC1CCCC1	i	-5.6%	-1.2	-9.3%	?

Screening results deposited in PubChem BioAssay by National Center for Advancing Translational Sciences (NCATS).
